system: HepG2; assay: GSK_TCMDC: Percent inhibition of human HepG2 cell line. Test compounds present at 10uM.; assay type: functional

Question: For CC12CC3CC(C)(C1)CC(Nc1nc(N4CCOCC4)nc4ccccc14)(C3)C2, which Inhibition is on record?
Answer: 31%

Question: CC(C)CNCc1cccc(-c2ccccc2CNC2CCN(Cc3ccccc3)CC2)c1.O=C(O)C(F)(F)F was tested. Which Inhibition did it give?
Answer: 25%

Question: Which Inhibition does the source give for OCCOCn1cnc2cnc(N[C@H]3OC[C@H](O)[C@@H](O)[C@@H]3O)nc21 here?
Answer: 42%

Question: Which Inhibition does the source give for COc1cc2ccccc2c(CNCCCCCCNCc2c(OC)c(OC)cc3ccccc23)c1OC.CS(=O)(=O)O here?
Answer: 100%

Question: With COc1cc(C2NCC3(CCOCC3)c3cc4c(cc32)OCCO4)cc(OC)c1OC.Cl (stereo not given) as the compound, how does the Inhibition read?
Answer: 24%

Question: CCCNCc1ccc(-c2ccc(CN(CCOC)C(=O)CCc3ccc(OC)cc3)cc2)nc1.O=C(O)C(F)(F)F was tested. Which Inhibition did it give?
Answer: 11%

Question: Which Inhibition does the source give for COc1cc(NC(=O)/C=C/c2ccccc2Cl)cc(OCCN2CCC(O)(c3ccccc3)CC2)c1.O=C(O)C(=O)O here?
Answer: 48%

Question: How did the Inhibition turn out when O=C(NC(=O)c1ccccc1O)c1ccccc1O was run?
Answer: 0%

Question: How did the Inhibition turn out when FC(F)(F)c1cnc(Sc2nnc(-c3ccncc3)o2)c(Cl)c1 was run?
Answer: 10%

Question: O=C(/C=C/c1ccc(-c2nc3ccc(Cl)cc3[nH]2)cc1)NCc1cccc(F)c1 was tested. Which Inhibition did it give?
Answer: 1%

Question: For CCCCCCCCc1c(C)nc(C)c(I)c1O, which Inhibition is on record?
Answer: 5%

Question: How did the Inhibition turn out when C=CCn1c(SCc2c(C)noc2C)nc2scc(-c3cccs3)c2c1=O was run?
Answer: 13%

Question: Which Inhibition does the source give for CCCCCCCCOc1c(OCC)cc(Cc2cnc(N)nc2N)cc1OCC here?
Answer: 25%

Question: C=C1C(C(=O)OCC)=CN(CC)c2cc(O[C@@H]3CCN(C(=O)OC(C)(C)C)C3)ccc21 was tested. Which Inhibition did it give?
Answer: 13%

Question: How did the Inhibition turn out when Cc1cc(=NN=Cc2cccc(Cl)c2)c2cc(F)ccc2[nH]1 was run?
Answer: 1%

Question: O=C(Nc1ccc(-c2ccc(-c3nc4ccccc4[nH]3)cc2)cc1)Nc1ccc(Cl)c(Cl)c1 was tested. Which Inhibition did it give?
Answer: 68%

Question: How did the Inhibition turn out when O=C(NCc1ccc(F)cc1)Nc1ccc(-c2ccc(-c3nc4ccccc4[nH]3)cc2)cc1 was run?
Answer: 43%

Question: With CC1CCN(c2nc(C(=O)NCCc3ccc(Cl)c(Cl)c3)c(C(C)C)s2)CC1.O=C(O)C(F)(F)F as the compound, how does the Inhibition read?
Answer: 0%

Question: With CS(=O)(=O)c1ccc(CCNCc2ccc(-c3ccc(CN(C(=O)c4ccco4)C4CCN(Cc5ccccc5)CC4)cc3)nc2)cc1.O=C(O)C(F)(F)F as the compound, how does the Inhibition read?
Answer: 13%

Question: COc1ccccc1C(=O)N1CCN(Cc2cccs2)CC1 was tested. Which Inhibition did it give?
Answer: 87%

Question: For COCCNC(=O)C1CCN(C(c2ccc(Cl)cc2)c2ccc(Cl)cc2)CC1, which Inhibition is on record?
Answer: 3%

Question: COc1ccc2ncc(F)c([C@H](O)CN3CCC(NCc4cc5c(cn4)OCCO5)CC3)c2c1.Cl was tested. Which Inhibition did it give?
Answer: 5%

Question: COc1ccccc1C(=O)Nc1cccc(N2CCC(NCc3ccc(-n4cccn4)cc3)CC2)c1 was tested. Which Inhibition did it give?
Answer: 9%

Question: For Cc1ccc(-c2nc(N3CCN(C(=O)c4ccco4)CC3)c3ccccc3n2)cc1, which Inhibition is on record?
Answer: 0%

Question: With Cn1ccnc1Sc1ncccc1[N+](=O)[O-] as the compound, how does the Inhibition read?
Answer: 0%

Question: For CCN(CC)CCON=Cc1cc(C)c2[nH]c3ccc(OCc4ccccc4)cc3c2c1C, which Inhibition is on record?
Answer: 29%

Question: Which Inhibition does the source give for CC(C)Oc1cc(-c2ccc(S(C)(=O)=O)cc2)nc(N(Cc2cccc(F)c2F)Cc2cccc(F)c2F)n1 here?
Answer: 10%

Question: With COc1cc(Br)c(S(=O)(=O)n2cc(CN3CCC(N)CC3)c3cc(Cl)ccc32)cc1OC.O=C(O)C(F)(F)F as the compound, how does the Inhibition read?
Answer: 27%

Question: Which Inhibition does the source give for Cc1nc(N)nc(N)c1OCCCOc1ccccc1Br.Cl here?
Answer: 57%

Question: CN1CCc2ccc(NC(=O)Nc3cccc(C(=O)c4ccccc4)c3)cc2C1 was tested. Which Inhibition did it give?
Answer: 11%

Question: How did the Inhibition turn out when NS(=O)(=O)Cc1cccc(-c2ccnc3ccc(-c4cccc(S(N)(=O)=O)c4)cc23)c1 was run?
Answer: 39%

Question: Which Inhibition does the source give for O=C(Nc1ccc(Br)cc1)Nc1ccc(Cn2ncc(N3CCCNCC3)c(Cl)c2=O)cc1.O=C(O)C(F)(F)F here?
Answer: 0%

Question: CC(C)c1sc(-c2ccc(C(C)(C)C)cc2)nc1C(=O)NCCCN1CCCC1=O was tested. Which Inhibition did it give?
Answer: 0%

Question: How did the Inhibition turn out when O=C(Nc1cccc(C(F)(F)F)c1)c1cccc(S(=O)(=O)NCC2CCCN(Cc3ccccc3)C2)c1.O=C(O)C(F)(F)F (stereo not given) was run?
Answer: 17%

Question: Which Inhibition does the source give for COC(=O)CNC(c1ccccc1)c1cc(Br)ccc1NC(=O)c1ccccc1Br (stereo not given) here?
Answer: 10%

Question: Cc1ccccc1C1CCN(c2ncc(C(=O)Nc3ccccc3)cc2Cl)CC1.O=C(O)C(F)(F)F was tested. Which Inhibition did it give?
Answer: 29%

Question: Which Inhibition does the source give for CCN1CCC(N(Cc2ccc(-c3ccc(C(F)(F)F)cc3)cc2)C(=O)CCCCn2c(CCc3cccc(F)c3F)nc(=O)c3ccccc32)CC1 here?
Answer: 54%

Question: How did the Inhibition turn out when NC(=O)c1ccsc1NC(=O)CNC(c1ccccc1)c1ccc(Cl)cc1 (stereo not given) was run?
Answer: 25%

Question: COc1c(C2=CCN(CCCCNC(=O)c3ccc(-c4ccc(C#N)cc4)cc3)CC2)ccc2c1CCCC2 was tested. Which Inhibition did it give?
Answer: 44%

Question: With COc1ccccc1CCN1CCC(CN(C)Cc2ccc(O)c(Cl)c2)CC1 as the compound, how does the Inhibition read?
Answer: 19%

Reference: ChEMBL document CHEMBL1157539, “Thousands of chemical starting points for antimalarial lead identification” (Nature, 2010)
